Results filed as inconclusive are left out. Activity calls are given as the source filed them. The call rests on the fitted dose curve; in most records, active means well fitted curve in the direction sought with a large enough effect; inconclusive means small, poorly fitted or top-dose-only effect, or another doubt; inactive means no such curve, though single readings can be large; an effect the other way counts as inactive or inconclusive.
Assays:
[1] = qHTS of pediatric cancer cell lines to identify multiple opportunities for drug repurposing: Primary screen for A673 cells (AID 1347092); further: nearly all actives have a fitted effect of over 45% in size
Outline: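 Titration-based qHTS on A673 cells: MIPE compounds spanned 11 points (0.78 nM to 46 µM final), NPC compounds 8 points (0.59 nM to 46 µM final). Viability after 48 h was measured by ATP luminescence.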

[2] = qHTS of pediatric cancer cell lines to identify multiple opportunities for drug repurposing: Primary screen for SK-N-MC cells (AID 1347093); further: series mostly up to about 46 µM
Outline: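 Metabolically active cells were quantified by ATP-dependent luminescence (CellTiter-Glo, 15 min at room temperature) following 48 h treatment. Cells had been plated at 500-1,000 per well and settled for 5 h beforehand.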

[3] = qHTS of pediatric cancer cell lines to identify multiple opportunities for drug repurposing: Primary screen for BT-37 cells (AID 1347094); further: series mostly up to about 57 µM
Outline: (§1)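 Plated cells (500-1,000 per well, growth media) were allowed to settle for 5 hours, treated with compound dilutions for 48 hours, then lysed with CellTiter-Glo for 15 min at room temperature before luminescence reading.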

[4] = qHTS of pediatric cancer cell lines to identify multiple opportunities for drug repurposing: Primary screen for U-2 OS cells (AID 1347096); further: nearly all actives have a fitted effect of over 50% in size
Outline: (§2)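 Cells (500-1,000/well) rested 5 h, then received compounds for 48 h; metabolically active cells were measured by CellTiter-Glo luminescence. Final concentrations spanned up to 46 µM (MIPE, 11-point) or 0.59 nM-46 µM (NPC, 8-point) in primary screens, 11-point in follow-ups.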

[5] = qHTS of pediatric cancer cell lines to identify multiple opportunities for drug repurposing: Primary screen for Saos-2 cells (AID 1347097); further: nearly all actives have a fitted effect of over 40% in size
Outline: as §1

[6] = qHTS of pediatric cancer cell lines to identify multiple opportunities for drug repurposing: Primary screen for SK-N-SH cells (AID 1347098);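 further: DMSO served as neutral control and bortezomib at 2.3 µM as positive control; nearly all actives have a fitted effect of over 65% in size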
Outline: as §2

[7] = qHTS of pediatric cancer cell lines to identify multiple opportunities for drug repurposing: Primary screen for LAN-5 cells (AID 1347100)
Outline: as §2

[8] = qHTS of pediatric cancer cell lines to identify multiple opportunities for drug repurposing: Primary screen for BT-12 cells (AID 1347101); further: nearly all actives have a fitted effect of over 25% in size
Outline: as §2

[9] = qHTS of pediatric cancer cell lines to identify multiple opportunities for drug repurposing: Primary screen for NB1643 cells (AID 1347099); further: nearly all actives have a fitted effect of over 50% in size
Outline: as §1

[10] = qHTS of pediatric cancer cell lines to identify multiple opportunities for drug repurposing: Primary screen for NB-EBc1 cells (AID 1347095)
Outline: as §1

Measured: Potency

Nc1ccc(S(=O)(=O)c2ccc(N)cc2)cc1
inactive: [1] | [2] | [3] | [4] | [5] | [6] | [7] | [8]

O=C(O)Cc1cn(-c2ccccc2)nc1-c1ccc(Cl)cc1
inactive: [1] | [3] | [4] | [5] | [9] | [7] | [8]

CC(=O)Oc1cccc(O)c1
inactive: [2] | [3] | [10] | [4] | [5] | [6] | [9] | [7]

NS(=O)(=O)c1ccc(NC(=O)CCC(=O)O)cc1
inactive: [2] | [3] | [10] | [4] | [5] | [6] | [9] | [7]

CC1(C)S[C@@H]2[C@H](N=CN3CCCCCC3)C(=O)N2[C@H]1C(=O)O
inactive: [1] | [2] | [3] | [4] | [5] | [6] | [9] | [7] | [8]

Cc1cccc(Nc2ccccc2C(=O)O)c1C
inactive: [1] | [3] | [10] | [4] | [6] | [9] | [7]

COc1ccc(NS(=O)(=O)c2ccc(N)cc2)nn1
inactive: [1] | [3] | [10] | [4] | [5] | [6] | [9] | [7] | [8]

CCCCCCCCCCCCCCCCC(C(=O)O)C(O)(CC(=O)O)C(=O)O (stereo not drawn)
inactive: [1] | [2] | [3] | [4] | [5] | [6] | [7] | [8]

CC(N)CCCC(C)(C)O (stereo not drawn)
inactive: [1] | [2] | [3] | [4] | [5] | [6] | [7] | [8]

O=S1(=O)OC(c2ccc(O)cc2)(c2ccc(O)cc2)c2ccccc21
inactive: [1] | [2] | [3] | [4] | [5] | [6] | [7]

CCOC(=O)[C@H](CCc1ccccc1)N[C@@H](C)C(=O)N1CCC[C@H]1C(=O)O
inactive: [1] | [2] | [4] | [5] | [6] | [9] | [7]

CN1C[C@@H]2C[C@H]1CN2c1cc2c(cc1F)c(=O)c(C(=O)O)cn2C1CC1
inactive: [2] | [3] | [10] | [4] | [5] | [6] | [9] | [7]

CNCc1ccccc1
inactive: [1] | [3] | [10] | [4] | [5] | [6] | [9] | [7] | [8]

O=C1c2cccc(O)c2C(=O)c2c(O)cccc21
inactive: [1] | [2] | [3] | [4] | [5] | [6] | [9] | [8]

O=C(O)c1ccccc1C(=O)Nc1ccc(S(=O)(=O)Nc2nccs2)cc1
inactive: [1] | [3] | [10] | [4] | [5] | [6] | [9] | [7] | [8]

CC(CSC(=O)c1ccccc1)C(=O)N1C[C@@H](Sc2ccccc2)C[C@H]1C(=O)O (stereo partly drawn)
inactive: [1] | [2] | [3] | [4] | [5] | [6] | [9] | [7] | [8]

CC(=O)N1C[C@H](O)C[C@H]1C(=O)O
inactive: [2] | [3] | [10] | [4] | [5] | [6] | [9] | [7]

O=C(O)CCC(=O)O
inactive: [2] | [3] | [10] | [4] | [5] | [9] | [7] | [8]

CC1CCN(CCCC(=O)c2ccc(F)cc2)CC1
inactive: [2] | [3] | [4] | [5] | [6] | [9] | [7] | [8]

Cc1c(Cn2ccnc2)c2ccccc2n1CCC(=O)O
inactive: [2] | [3] | [10] | [4] | [5] | [6] | [9] | [7] | [8]

O=C1c2ccccc2S(=O)(=O)N1CCCCN1CCN(c2ncccn2)CC1
inactive: [2] | [3] | [10] | [4] | [5] | [6] | [9] | [7] | [8]

FC(F)(F)C(Cl)Br (stereo not drawn)
inactive: [2] | [3] | [10] | [4] | [6] | [9] | [7] | [8]

O=C(O)c1cc(=O)c2ccccc2o1
inactive: [2] | [3] | [10] | [4] | [5] | [6] | [9] | [7] | [8]

C[C@H]1COc2c(C3(N)CC3)c(F)cc3c(=O)c(C(=O)O)cn1c23
inactive: [2] | [3] | [10] | [4] | [5] | [6] | [9] | [7] | [8]

COc1ccc(C(=O)NCc2ccc(OCCN(C)C)cc2)cc1OC
inactive: [2] | [3] | [10] | [4] | [5] | [9] | [7] | [8]

CN(C/C=C/C#CC(C)(C)C)Cc1cccc2ccccc12
inactive: [3] | [4] | [6] | [9] | [7] | [8]

CC(C)c1cc2c(cc1S(=O)(=O)O)[C@@]1(C)CCC[C@@](C)(C(=O)O)[C@@H]1CC2
inactive: [2] | [3] | [10] | [4] | [5] | [9] | [7] | [8]

Cc1cc(OI)c(C(C)C)cc1-c1cc(C(C)C)c(OI)cc1C
inactive: [2] | [3] | [10] | [4] | [5] | [6] | [9] | [7] | [8]

Reference: PubChem BioAssay (NCATS)
